Where “and” joins values, the source holds several entries; their conditions need not be identical. Identical values can stand only once. Calls of active or inactive are those of the source.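 Rule for the calls, unless noted: active = mean z-score across replicates of 1.96 or higher in either the MELAS or the Rieske mutant cell line; inactive = the rest.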
How the values were obtained:
[1] = stimulators of nuclear beta-catenin in C2C12, primary screen, imaging, WNT3A-conditioned medium, mouse C2C12, NPC library (AID 1117326; in the data active = nuclear beta-catenin stimulation mostly above about 4.2%, no sharp cut-off; inactive = mostly below about 10%); settings: stronger effect = higher value
[2] = stimulators of insulin release from INS-1E, primary screen, cell-based, 5 mM glucose, NPC library (AID 1117329;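 active = compound raises insulin release from rat beta cells at 5 mM glucose, no numeric limit stated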); settings: rat INS-1E insulin secretion, at 10 µM, stronger effect = higher value
[3] = growth inhibition of GSK3B-pretreated HCT116 cells – cell-based, CellTiter-Glo, 0.2 to 20 µM (AID 1117336;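 active = compounds lowering colon cancer cell viability after pretreatment blocking the GSK3B kinase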); settings: HCT116 viability after GSK3B inhibitor, at 20 µM, stronger effect = higher value
[4] = inhibition of endothelial tube formation, primary screen, imaging, VEGF stimulated, CD31 staining, tube area, NPC library (AID 1117340;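 active = compound that reduces growth-factor-driven endothelial tube area in a mixed cell culture, no cutoff stated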); settings: VEGF-stimulated ADSC/ECFC co-culture, at 10 µM, stronger effect = higher value
[5] = glucagon-like peptide 1 release enhancers, primary assay, NCI-H716 cell line, NPC library (AID 1117341;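 active = compound raises GLP1 secretion from the human gut endocrine cells, with no numeric limit stated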); settings: NCI-H716 cells, at 10 µM, stronger effect = higher value
[6] = HCT116 colon cancer cell growth inhibition, primary screen, CellTiter-Glo luminescence, NPC library (AID 1117342;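 active = compounds that lower survival of HCT116 colon cancer cells in the luminescence readout, no numeric limit stated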); settings: at 20 µM (top of the series)
[7] = CellTiter-Glo luminescent readout of SW480 viability loss, NPC library primary (AID 1117343;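 active = compounds that lower viability of the colon cancer cells in the luminescence readout, with no numeric limit stated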); settings: CellTiter-Glo luminescence; at 20 µM (top of the series) unless noted
[8] = decreased DLD-1 cellular survival, CellTiter-Glo luminescent readout, NPC compound collection, primary HTS (AID 1117346;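 active = compounds that lower survival of DLD-1 colon cancer cells in the luminescence readout, no cutoff given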); settings: DLD-1 viability, CellTiter-Glo luminescence; at 20 µM (top of the series)
[9] = differential killing of epithelial or mesenchymal cells, primary screen, imaging, PC-3E GFP, TEM4-18 mCherry, co-culture (AID 1345086;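 active = compounds killing one labelled cell type while sparing the other, by normalised counts and ratio limits, not self-fluorescent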;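 for all read-outs here: cells exposed to compound for 72 h before imaging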;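 for red/green cell ratio (normalised): normalised mesenchymal count divided by normalised epithelial count so high means epithelial killing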); settings: imaging cell counts, at 1 µM; for red/green cell ratio (normalised): actives lie on both sides, counts scaled to control wells, 1 = unselective
[10] = sensitizers of A549 cells to miR-34 induction, primary screen, imaging, A549 dox-inducible miR-34, nuclei and caspase counts (AID 1347080;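 active = compounds whose cell count with miR-34 switched on is under 0.7 times the count with it off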); settings: A549 miR-34 inducible, Hoechst nuclei count, 48 h
[11] = survival rescue of mitochondrial mutant cells in low glucose, primary screen, MELAS cybrids, Rieske KO mouse fibroblasts, CellTiter-Glo (AID 1508586);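 note: z relative to plate mean and SD of compound and empty wells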
[12] = molecular target: NAD(+) hydrolase SARM1 (Homo sapiens) (UniProt Q6SZW1); experiment: SARM1 TIR NADase inhibitors, cell lysate, NAD-Glo luminescence (AID 1508614;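 active = compound whose remaining NAD level is above about 45 nM, limit read from the data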;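 note: higher remaining NAD means stronger inhibition of SARM1 NADase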); settings: SAM-TIR HEK293T lysate NADase, at 1 µM, stronger effect = higher value
NAD(+) hydrolase SARM1 (Homo sapiens), sequence (Q6SZW1 whole entry, looked up): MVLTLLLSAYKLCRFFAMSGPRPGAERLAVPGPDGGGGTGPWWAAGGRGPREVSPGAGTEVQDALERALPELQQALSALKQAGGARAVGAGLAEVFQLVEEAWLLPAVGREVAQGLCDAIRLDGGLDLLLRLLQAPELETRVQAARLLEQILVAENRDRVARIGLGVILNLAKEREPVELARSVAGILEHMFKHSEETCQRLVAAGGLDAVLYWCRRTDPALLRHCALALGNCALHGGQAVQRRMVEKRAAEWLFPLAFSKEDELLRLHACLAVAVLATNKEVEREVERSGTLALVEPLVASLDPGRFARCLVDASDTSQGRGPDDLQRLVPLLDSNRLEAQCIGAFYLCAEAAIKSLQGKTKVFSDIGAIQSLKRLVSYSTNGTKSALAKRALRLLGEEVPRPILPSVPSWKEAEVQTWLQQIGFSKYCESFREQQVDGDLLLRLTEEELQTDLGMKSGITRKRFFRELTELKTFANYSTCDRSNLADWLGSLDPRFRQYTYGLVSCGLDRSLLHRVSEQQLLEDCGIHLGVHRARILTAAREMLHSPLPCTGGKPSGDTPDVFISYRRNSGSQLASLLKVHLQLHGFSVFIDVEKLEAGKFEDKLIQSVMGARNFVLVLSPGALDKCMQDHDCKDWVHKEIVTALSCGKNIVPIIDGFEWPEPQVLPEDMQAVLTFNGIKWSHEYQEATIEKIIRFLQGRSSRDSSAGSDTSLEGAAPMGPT

[13] = hESC survival regulators, cell-based (AID 493140; call rule not given here;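 note: cells exposed to compounds for four days before counting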); settings: human embryonic stem cell survival screen; stronger effect = higher value
[14] = liver-stage malaria parasite growth inhibition, primary screen, cell-based, HepG2, luciferase luminescence, HepG2 viability (AID 624349; in the data active = parasite load remaining mostly below about 12%, no sharp cut-off; inactive = mostly above about 10%;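 note: 100% = mean of DMSO negative control wells on the same plate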); settings: P. berghei liver stage in HepG2, luciferase luminescence, concentration not given here; parasite load remaining: stronger effect = lower value; viability: measured here: HepG2 viability without parasites
[15] = measured here: epithelial PC-3E GFP cell survival
[16] = measured here: mesenchymal TEM4-18 mCherry cell survival
[17] = stronger effect = lower value, cell number ratio, induced over uninduced
[18] = measured here: relative caspase fold change +Dox/-Dox
[19] = measured here: total cells with miR-34 induction, stronger effect = lower value
[20] = measured here: total cells without miR-34 induction
[21] = MELAS cybrid survival, CellTiter-Glo 48 h, stronger effect = higher value
[22] = Rieske KO mouse fibroblast survival, CellTiter-Glo 72 h

## CN1CCC(=C2c3ccccc3CCc3cccnc32)CC1
[1]; at 10 µM
  nuclear beta-catenin stimulation: -2.3% (inactive)
[1]; stimulation, at 2 µM
  nuclear beta-catenin stimulation: -0.6%
[2]
  insulin secretion stimulation: 9.4% (inactive)
[3]
  viability decrease: -3.7% (inactive)
[4]
  tube area decrease: 15.1% (inactive)
[5]
  GLP1 secretion stimulation: 2.5% (inactive)
[6]
  inhibition of viability: -2.7% (inactive)
[7]
  viability decrease (inhibition): 13.6% (inactive)
[8]
  viability decrease (inhibition): -0.2% (inactive)
[9]
  red/green cell ratio (normalised): 0.76 (inactive)
[9]; [15]
  normalised cell number: 1.26
[9]; [16]
  normalised cell number: 0.95
[10]; [17]
  fold change: 0.929 (inactive) and 0.835 (inactive)
[10]; [18]
  fold change: 0.933 and 0.421 and 1.15
[10]; [19]
  cell count: 8510 and 8540 and 7120
[10]; [20]
  cell count: 9160 and 9200 and 8530
[11]; [21]
  z-score: -0.226 (inactive) and -0.309 (inactive) and -0.701 (inactive)
[11]; [22]
  z-score: -0.00379 and -0.328 and -0.133
[12]
  remaining NAD: 10 nM (inactive)

## CCCCOc1cc(C(=O)OCCN(CC)CC)ccc1N
[13]
  survival: 11.5 (inactive)
[14]
  parasite load remaining: 22.4% (inactive) and 92.2% (inactive)
  viability: 49.5% and 89.9%
[1]; at 10 µM
  nuclear beta-catenin stimulation: 1.9% (inactive)
[1]; stimulation, at 2 µM
  nuclear beta-catenin stimulation: 3.9%
[2]
  insulin secretion stimulation: 50.7% (active)
[3]
  viability decrease: 45.5% (inactive)
[4]
  tube area decrease: 14.2% (inactive)
[5]
  GLP1 secretion stimulation: 7.1% (inactive)
[6]
  inhibition of viability: 66% (active)
[7]
  viability decrease (inhibition): 51.8% (active)
[8]
  viability decrease (inhibition): 81.6% (active)
[9]
  red/green cell ratio (normalised): 0.93 (inactive)
[9]; [15]
  normalised cell number: 1.02
[9]; [16]
  normalised cell number: 0.95
[10]; [17]
  fold change: 0.886 (inactive) and 0.893 (inactive) and 0.93 (inactive)
[10]; [18]
  fold change: 1.39 and 0.433 and 0.883
[10]; [19]
  cell count: 8530 and 8120 and 7780
[10]; [20]
  cell count: 9620 and 9090 and 8360
[11]; [21]
  z-score: 0.206 (inactive) and -0.26 (inactive) and 0.345 (inactive)
[11]; [22]
  z-score: -0.405 and -0.149 and 0.0628
[12]
  remaining NAD: 10 nM (inactive)

## CC(C(=O)O)c1ccc2c(c1)Cc1cccnc1O2 (stereo not given)
[14]
  parasite load remaining: 27% (inactive)
  viability: 105%
[1]; at 10 µM
  nuclear beta-catenin stimulation: 0.4% (inactive)
[1]; stimulation, at 2 µM
  nuclear beta-catenin stimulation: -0.1%
[2]
  insulin secretion stimulation: 4.3% (inactive)
[3]
  viability decrease: -8.3% (inactive)
[4]
  tube area decrease: -14.8% (inactive)
[5]
  GLP1 secretion stimulation: -2.7% (inactive)
[6]
  inhibition of viability: -12% (inactive)
[7]
  viability decrease (inhibition): 18.6% (inactive)
[8]
  viability decrease (inhibition): 9.3% (inactive)
[9]
  red/green cell ratio (normalised): 0.99 (inactive)
[9]; [15]
  normalised cell number: 0.91
[9]; [16]
  normalised cell number: 0.9
[10]; [17]
  fold change: 1 (inactive) and 0.866 (inactive)
[10]; [18]
  fold change: 0.334 and 1.75
[10]; [19]
  cell count: 3140 and 9560
[10]; [20]
  cell count: 3140 and 11000
[11]; [21]
  z-score: -0.199 (inactive) and 0.41 (inactive) and -0.18 (inactive)
[11]; [22]
  z-score: 0.0831 and 0.15 and -0.741
[12]
  remaining NAD: 10 nM (inactive)

## CCOc1nc2cccc(C(=O)O)c2n1Cc1ccc(-c2ccccc2-c2nn[nH]n2)cc1
[14]
  parasite load remaining: 51% (inactive)
  viability: 130%
[1]; at 10 µM
  nuclear beta-catenin stimulation: -1.9% (inactive)
[1]; stimulation, at 2 µM
  nuclear beta-catenin stimulation: 0.8%
[2]
  insulin secretion stimulation: 1.4% (inactive)
[3]
  viability decrease: -7.7% (inactive)
[4]
  tube area decrease: 5.3% (inactive)
[5]
  GLP1 secretion stimulation: -1.6% (inactive)
[6]
  inhibition of viability: -9.8% (inactive)
[7]
  viability decrease (inhibition): 16.8% (inactive)
[8]
  viability decrease (inhibition): -13% (inactive)
[9]
  red/green cell ratio (normalised): 1.24 (inactive)
[9]; [15]
  normalised cell number: 1.08
[9]; [16]
  normalised cell number: 1.35
[10]; [17]
  fold change: 1.02 (inactive) and 0.834 (inactive)
[10]; [18]
  fold change: 0.596 and 1.3
[10]; [19]
  cell count: 7490 and 8900
[10]; [20]
  cell count: 7350 and 10700
[11]; [21]
  z-score: -0.183 (inactive) and 0.664 (inactive) and -0.412 (inactive)
[11]; [22]
  z-score: -0.0185 and -0.257 and -0.953
[12]
  remaining NAD: 10 nM (inactive)

## CCCCOC(=O)c1ccc(O)cc1
[13]
  survival: 2.33 (inactive)
[14]
  parasite load remaining: 105% (inactive) and 43.2% (inactive)
  viability: 94.2% and 99.8%
[1]; at 10 µM
  nuclear beta-catenin stimulation: 1.7% (inactive)
[1]; stimulation, at 2 µM
  nuclear beta-catenin stimulation: 1.9%
[2]
  insulin secretion stimulation: 4.6% (inactive)
[3]
  viability decrease: -64.4% (inactive)
[4]
  tube area decrease: 17% (inactive)
[5]
  GLP1 secretion stimulation: -6.3% (inactive)
[6]
  inhibition of viability: 15% (inactive)
[7]
  viability decrease (inhibition): 67.9% (active)
[8]
  viability decrease (inhibition): 9.6% (inactive)
[9]
  red/green cell ratio (normalised): 1.09 (inactive)
[9]; [15]
  normalised cell number: 1.43
[9]; [16]
  normalised cell number: 1.56
[10]; [17]
  fold change: 0.899 (inactive) and 0.857 (inactive)
[10]; [18]
  fold change: 1.34 and 7.37
[10]; [19]
  cell count: 8710 and 10100
[10]; [20]
  cell count: 9690 and 11800
[11]; [21]
  z-score: 0.705 (inactive)
[11]; [22]
  z-score: -0.347
[12]
  remaining NAD: 10 nM (inactive)

From PubChem BioAssay
